Here are results for nine compounds from PubChem BioAssay (NCI).

Compounds without any hit were thinned out: in the full panel of roughly 79,000, 15% have a hit. A number with no mark means an inactive call. Activity calls are given as the source filed them. No stated cut-off is given here; in the data, active means growth inhibition above about 70%; inactive means the rest.

A short description of assay [1]: NCI Yeast Anticancer Drug Screen. Data for the rad50 strain (AID 155).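 Further: 0% = growth of vehicle-only cultures of the same strain.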 The conditions noted are these: S. cerevisiae rad50 strain growth inhibition, hits give high values. In outline: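 Relative growth inhibition (compound vs vehicle) was measured in yeast with a defined repair-gene alteration.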
A short description of assay [2]: NCI Yeast Anticancer Drug Screen. Data for the mec2-1 strain (AID 157). As to conditions: S. cerevisiae mec2-1 strain, hits give high values. In outline:
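Readout is yeast growth inhibition, normalised to vehicle-treated controls, in the mec2-1 strain exposed to compound.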

A short description of assay [3]: NCI Yeast Anticancer Drug Screen. Data for the sgs1 mgt1 strain (AID 161).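 Further: 0% = growth of cultures given vehicle only.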 The conditions noted are these: S. cerevisiae sgs1 mgt1 strain, hits give high values. In outline: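 Growth of a repair-deficient yeast mutant was monitored after compound treatment and expressed as inhibition relative to vehicle-treated cultures.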
Assay [4] can be described thus: NCI Yeast Anticancer Drug Screen. Data for the cln2 rad14 strain (AID 165).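 Further: 0% = growth equal to vehicle treated cultures.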 The conditions noted are these: S. cerevisiae cln2 rad14 strain, hits give high values. In outline: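 Relative to vehicle controls, growth inhibition of compound-treated cln2 rad14 yeast was recorded.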
Assay [5] is described as follows: NCI Yeast Anticancer Drug Screen. Data for the bub3 strain (AID 167). The conditions noted are these: S. cerevisiae bub3 mutant strain, hits give high values. Summed up: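 Screening used yeast with an engineered genetic alteration affecting cell cycle control. Compound-exposed cultures were compared with vehicle cultures, and reduced growth was taken as inhibition.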

A short description of assay [6]: NCI Yeast Anticancer Drug Screen. Data for the mlh1 rad18 strain (AID 175). The conditions noted are these: S. cerevisiae mlh1 rad18 strain growth inhibition, hits give high values. In outline: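 Test agents were incubated with a yeast strain of defined genotype (DNA damage repair defect). Inhibition of growth was derived by comparison with vehicle-exposed cultures.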

Setting [7] is: at 5.0 µM (retest, dose inferred, filed as 0.5).
The mark [8] stands for this setting: at 50.0 µM (retest, dose inferred, filed as 5.0).

For `NC(=O)N/N=C(/Cc1nc2ccccc2nc1C/C(=N/NC(N)=O)c1cccc2ccccc12)c1cccc2ccccc12`, the growth inhibition in assay [1] (setting [7]) is -1%; in assay [1] (setting [8]), 9%; in assay [1] (at 50.0 µM) it was 0.65%; in assay [2] (setting [7]), -13%; in assay [2] (setting [8]) it was -7%; in assay [2] (at 50.0 µM) it was 34.4%. The growth inhibition in assay [3] (setting [7]) is -1%; in assay [3] (setting [8]), 17%; in assay [3] (at 50.0 µM), 16.8%; in assay [4] (setting [7]), -5%; in assay [4] (setting [8]), 2%; in assay [4] (at 50.0 µM) it was 82.2% (active). In addition, the growth inhibition was -8% in assay [5] (setting [7]); -10% in assay [5] (setting [8]); 0.15% in assay [5] (at 50.0 µM); -6% in assay [6] (setting [7]); 6% in assay [6] (setting [8]); 8.4% in assay [6] (at 50.0 µM).
`O=c1[nH]c2c([N+](=O)[O-])cc(Cl)cc2nc1/C=C(\O)c1ccc(F)cc1`: the growth inhibition in assay [1] (setting [7]) was 12%; in assay [1] (setting [8]) it was 64%; in assay [1] (at 50.0 µM) it was 71.1% (active); in assay [2] (setting [7]) it was -6%; in assay [2] (setting [8]) it was 23%; in assay [2] (at 50.0 µM), 42.8%. For the same compound, the growth inhibition in assay [3] (setting [7]) is 3%; in assay [3] (setting [8]), 54%; in assay [3] (at 50.0 µM), 73.4% (active); in assay [4] (setting [7]) it was 5%; in assay [4] (setting [8]), 42%; in assay [4] (at 50.0 µM), 42.2%. Besides, the growth inhibition in assay [5] (setting [7]) was 2%; in assay [5] (setting [8]) it was 41%; in assay [5] (at 50.0 µM) it was 43.5%; in assay [6] (setting [7]), -3%; in assay [6] (setting [8]), 65%; in assay [6] (at 50.0 µM), 87.3% (active).
On to `COC(=O)C1=C(C)NC(C)=C(C(=O)OC)C1c1ccc(/[N+]([O-])=C/c2ccccc2)cc1`, for which the growth inhibition is 4% in assay [1] (setting [7]); 43% in assay [1] (setting [8]); 85% (active) in assay [1] (at 50.0 µM); 5% in assay [2] (setting [7]); 34% in assay [2] (setting [8]); 70.8% (active) in assay [2] (at 50.0 µM). Further, the growth inhibition in assay [3] (setting [7]) is 13%; in assay [3] (setting [8]) it was 25%; in assay [3] (at 50.0 µM), 96.4% (active); in assay [4] (setting [7]) it was -1%; in assay [4] (setting [8]), 40%; in assay [4] (at 50.0 µM), 60.2%. In addition, the growth inhibition in assay [5] (setting [7]) is 17%; in assay [5] (setting [8]), 74% (active); in assay [5] (at 50.0 µM), 78.8% (active); in assay [6] (setting [7]), -7%; in assay [6] (setting [8]) it was 67%; in assay [6] (at 50.0 µM) it was 93.2% (active).
With `O=C(O)CCC(c1ccccc1)(c1ccccc1)c1ccccc1`, the growth inhibition in assay [1] (setting [7]) is 66%; in assay [1] (setting [8]), 99% (active); in assay [1] (at 50.0 µM), 99.5% (active); in assay [2] (setting [7]), 53%; in assay [2] (setting [8]), 100% (active); in assay [2] (at 50.0 µM), 99.7% (active). Moreover, the growth inhibition was 54% in assay [3] (setting [7]); 99% (active) in assay [3] (setting [8]); 98.9% (active) in assay [3] (at 50.0 µM); -59% in assay [4] (setting [7]); 99% (active) in assay [4] (setting [8]); 99% (active) in assay [4] (at 50.0 µM). Further, the growth inhibition in assay [5] (setting [7]) was 80% (active); in assay [5] (setting [8]) it was -50%; in assay [5] (at 50.0 µM), 99.5% (active); in assay [6] (setting [7]) it was 64%; in assay [6] (setting [8]), 99% (active); in assay [6] (at 50.0 µM), 99.2% (active).
On to `CC(=O)OC1CCC2(C)C(=CCC3C2CCC2(C)C3CC(C(N)=O)C2C(C)=O)C1` (configuration not stated), for which the growth inhibition in assay [1] (setting [7]) was -2%; in assay [1] (setting [8]), 25%; in assay [1] (at 50.0 µM) it was 49%; in assay [2] (setting [7]), 1%; in assay [2] (setting [8]), 79% (active); in assay [2] (at 50.0 µM) it was 14.6%. For the same compound, the growth inhibition in assay [3] (setting [7]) is 6%; in assay [3] (setting [8]), 75% (active); in assay [3] (at 50.0 µM) it was 76.8% (active); in assay [4] (setting [7]), -3%; in assay [4] (setting [8]), 57%; in assay [4] (at 50.0 µM) it was 61.6%. The growth inhibition was 9% in assay [5] (setting [7]); 97% (active) in assay [5] (setting [8]); 7.4% in assay [5] (at 50.0 µM); -1% in assay [6] (setting [7]); 70% (active) in assay [6] (setting [8]); 59.3% in assay [6] (at 50.0 µM).
As for `O=C1c2ccccc2C(=O)c2sc(Nc3ccc(Cl)c(Cl)c3)nc21`, the growth inhibition in assay [1] (setting [7]) is 89% (active); in assay [1] (setting [8]) it was 98% (active); in assay [1] (at 50.0 µM), 90% (active); in assay [2] (setting [7]) it was 86% (active); in assay [2] (setting [8]), 98% (active); in assay [2] (at 50.0 µM), 92.8% (active). Besides, the growth inhibition was 99% (active) in assay [3] (setting [7]); 98% (active) in assay [3] (setting [8]); 93.2% (active) in assay [3] (at 50.0 µM); 68% in assay [4] (setting [7]); 98% (active) in assay [4] (setting [8]); 88% (active) in assay [4] (at 50.0 µM). For the same compound, the growth inhibition in assay [5] (setting [7]) was 99% (active); in assay [5] (setting [8]), 97% (active); in assay [5] (at 50.0 µM) it was 91.2% (active); in assay [6] (setting [7]), 91% (active); in assay [6] (setting [8]), 97% (active); in assay [6] (at 50.0 µM), 91.3% (active).
For `CC(C)(C)C(=O)CC(Cc1nccc2ccccc12)c1ccco1` (configuration not stated), the growth inhibition in assay [1] (setting [7]) is -3%; in assay [1] (setting [8]), 94% (active); in assay [1] (at 50.0 µM), 98.7% (active); in assay [2] (setting [7]), -5%; in assay [2] (setting [8]) it was 96% (active); in assay [2] (at 50.0 µM), 99.2% (active). The growth inhibition in assay [3] (setting [7]) was -3%; in assay [3] (setting [8]), 97% (active); in assay [3] (at 50.0 µM) it was 98.7% (active); in assay [4] (setting [7]), 2%; in assay [4] (setting [8]), 94% (active); in assay [4] (at 50.0 µM) it was 98% (active). In addition, the growth inhibition in assay [5] (setting [7]) is -1%; in assay [5] (setting [8]) it was 94% (active); in assay [5] (at 50.0 µM), 99.2% (active); in assay [6] (setting [7]) it was -8%; in assay [6] (setting [8]), 97% (active); in assay [6] (at 50.0 µM), 98.9% (active).
Consider `Nc1cc2c(c[n+](CCCBr)c3ccccc23)c2ccccc12`, for which the growth inhibition in assay [1] (setting [7]) is 41%; in assay [1] (setting [8]) it was 98% (active); in assay [1] (at 50.0 µM) it was 66.8%; in assay [2] (setting [7]) it was 23%; in assay [2] (setting [8]) it was 99% (active); in assay [2] (at 50.0 µM) it was 64.6%. Also, the growth inhibition in assay [3] (setting [7]) is 58%; in assay [3] (setting [8]) it was 99% (active); in assay [3] (at 50.0 µM), 68.2%; in assay [4] (setting [7]), 46%; in assay [4] (setting [8]), 98% (active); in assay [4] (at 50.0 µM), 33.1%. The growth inhibition was 52% in assay [5] (setting [7]); 99% (active) in assay [5] (setting [8]); 46.5% in assay [5] (at 50.0 µM); 24% in assay [6] (setting [7]); 98% (active) in assay [6] (setting [8]); 71.1% (active) in assay [6] (at 50.0 µM).
With `Cc1c2ccccc2c(CO)c2cc(F)c3ccccc3c12`, the growth inhibition in assay [1] (setting [7]) was 71% (active); in assay [1] (setting [8]) it was 98% (active); in assay [1] (at 50.0 µM) it was 71.5% (active); in assay [2] (setting [7]), 95% (active); in assay [2] (setting [8]), 99% (active); in assay [2] (at 50.0 µM), 34%. The growth inhibition in assay [3] (setting [7]) is 97% (active); in assay [3] (setting [8]), 99% (active); in assay [3] (at 50.0 µM) it was 84.2% (active); in assay [4] (setting [7]), 87% (active); in assay [4] (setting [8]) it was 98% (active); in assay [4] (at 50.0 µM), 31.9%. Also, the growth inhibition is 91% (active) in assay [5] (setting [7]); 98% (active) in assay [5] (setting [8]); 85% (active) in assay [5] (at 50.0 µM); 95% (active) in assay [6] (setting [7]); 98% (active) in assay [6] (setting [8]); 92.7% (active) in assay [6] (at 50.0 µM).
